Data published in PubChem BioAssay (NCATS).
Unmarked numbers belong to inactive results. Results filed as inconclusive are left out. Calls of active or inactive are those of the source. Unless noted, the call rests on the fitted dose curve; in most records, active means well fitted curve in either direction with a large enough effect (not every such curve was filed as active); inconclusive means small, poorly fitted or top-dose-only effect, or another doubt; inactive means flat fitted curve, though single readings scatter.

Experiments:
[1] = biological target: Lysosomal acid glucosylceramidase (Homo sapiens) (UniProt P04062); assay: Glucocerebrosidase-p2 (AID 348; in the data active means potency below about 10 µM; further: potency means the concentration at half of the fitted maximal effect); settings: purified GBA, blue fluorogenic substrate, 40 min
Procedure, shortened: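 Normal human glucocerebrosidase (0.2 nM) with blue fluorogenic substrate (80 uM final) in citrate/phosphate pH 5.9 with 10mM sodium taurocholate, 0.01% tween-20; 40 min RT, NaOH/glycine stop; fluorescence Ex 365/Em 440; AC50 from a titration from 0.6 nM upwards.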

[2] = AP1 Signaling Pathway (AID 357); settings: ME-180 AP-1-bla reporter, EGF-induced, beta-lactamase ratio, 5 h; at 7.69 µM (top of the series) unless noted;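 further: ME-180 reporter cells stimulated with EGF at its EC50 level; on the % scale 0 is the no-effect control and ±100 the full control effect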
Procedure, shortened: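 Cells are seeded overnight, exposed to compound titrations and an EC50 level of EGF for 5 hours at 37 °C, then loaded with CCF4 dye for 2.5 hours. Beta-lactamase activity under the AP-1 element is read as a blue/green ratio.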

[3] = biological target: Cytochrome P450 1A2 (Homo sapiens) (UniProt P05177); assay: p450-cyp1a2 (AID 410; calls by dose curve; further: potency means the concentration at half of the fitted maximal effect;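 on activity change, negative = inhibition: -100% = full effect of reference inhibitor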); settings: recombinant CYP1A2, luciferin-ME demethylation, luminescence; series mostly up to 11.4 µM
Procedure, shortened: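 Luminescent demethylation readout: Luciferin-ME (100uM, equal to Km) turned over by 20nM CYP1A2 for 60 min at room temperature after NADPH regeneration addition, following 10 min compound preincubation. Normalization used 57 uM furafylline as full inhibition.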

[4] = NFAT Signaling Pathway (AID 444); settings: Jurkat NFAT-bla M1, carbachol, beta-lactamase ratio, 5 h; at 7.69 µM (top of the series) unless noted;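 further: carbachol stimulus at about its EC50 of 1 µM final; on the % scale 0 is the no-effect control and ±100 the full control effect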
Procedure, shortened: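 Jurkat cells carrying an NFAT-driven β-lactamase reporter and co-transfected muscarinic M1 receptor were treated with compound plus carbachol (1 uM final, an EC50 level) for 5 h at 37 °C. CCF4 loading followed for 1 h at RT; 460/530 nm ratio gave %activity.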

[5] = Stat Signaling Pathway (AID 446); settings: ME-180 SIE beta-lactamase reporter, IL-6 stimulated, 5 h; at 7.69 µM (top of the series) unless noted;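 further: ME-180 cervical cancer cells given 40 pM IL-6 alongside compound; SIE-controlled beta-lactamase reporter measured as 460/530 nm FRET emission ratio; on the % scale 0 is the no-effect control and ±100 the full control effect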
Procedure, shortened: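 Normalization used AC90 stimulation (300 pM IL-6) and AC90 inhibition (125 nM pan-JAK inhibitor at 40 pM IL-6). The underlying signal is SIE-driven beta-lactamase in ME-180 cells after 5 h IL-6 exposure with compound.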

[6] = biological target: Glucocorticoid receptor (Homo sapiens) (UniProt P04150); assay: GR-GFP Redistribution (AID 450;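 active means compounds whose dose series gives a full or clear partial fitted curve of increased nuclear translocation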; further: potency means the concentration at half of the fitted maximal effect); settings: U2OS GR-GFP nuclear translocation, laser cytometry, 2 h
[7] = biological target: Glucocorticoid receptor (Homo sapiens) (UniProt P04150); assay: GR-EFC Redistribution (AID 451; calls by dose curve; further: potency means the concentration at half of the fitted maximal effect); settings: CHO-K1 GR-EFC translocation, beta-gal luminescence, 2 h
Procedure, shortened: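 CHO-K1 cells stably expressing nuclear-localized β-gal enzyme acceptor and GR fused C-terminally to the enzyme donor fragment; ligand-driven nuclear translocation restores β-gal by complementation. Compounds titrated up to 46 uM final, 2 h at 37 °C; luminescence read.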

[8] = biological target: Mitogen-activated protein kinase 10 (Mus musculus) (UniProt Q61831); assay: JNK3 AlphaScreen Assay (AID 530); settings: JNK3 lysate, c-Jun phosphorylation; series mostly up to 11.4 µM;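 further: kinase came from lysate of stimulated human HepG2 cells; signal reports phosphorylation of biotinylated GST-cJun 1-79 at Ser73 with 10 µM ATP; on the % scale 0 is the no-effect control and ±100 the full control effect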
Procedure, shortened: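 Phosphorylation of biotinylated GST-cJun(1-79) at Ser73 is measured by AlphaScreen proximity luminescence. Enzyme is JNK3 in HepG2 lysates activated with interleukin-1beta and tumor necrosis factor alpha; ATP is 10 uM final.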

[9] = biological target: 3',5'-cyclic-AMP phosphodiesterase 4B (Homo sapiens) (UniProt Q07343); assay: qHTS Assay for Inhibitors of PDE-IV (AID 607; active means well fitted activation curve with a large enough effect in the main read-out, with a control signal flat, not every such curve was filed as active; further: % of control where 0% means no effect); settings: HEK293 ACTOne CNG channel cells, membrane potential fluorescence; series mostly up to 22.9 µM
Procedure, shortened: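 HEK293 ACTOne cells with CNG channel (1000/well), endogenous PDE4; membrane potential dye, compounds up to 22.9 uM final. Fluorescence Ex 535/Em 590; RO 20-1724 (100 uM final) as reference.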

[10] = biological target: Cytochrome P450 2C9 (Homo sapiens) (UniProt P11712); assay: qHTS Assay for Inhibitors and Substrates of Cytochrome P450 2C9 (AID 883; active means well fitted curve in the direction sought with a large enough effect; an effect the other way counts as inactive or inconclusive; further: nearly all actives have a fitted effect of over 60% in size; further: potency means the concentration at half of the fitted maximal effect); settings: recombinant CYP2C9, luciferin-H luminescence, 60 min; series mostly up to 11.4 µM
Procedure, shortened: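 Human CYP2C9 (10nM) hydroxylated Luciferin-H (100uM, at its KM) to luciferin in 25mM KPO4. Compound was preincubated 10 min at 37C, then NADPH regeneration started a 60 min reaction at 37C. Luminescence was read after detection reagent, normalized to 57uM sulphaphenazole.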

[11] = biological target: Cytochrome P450 3A4 (Homo sapiens) (UniProt P08684); assay: qHTS Assay for Inhibitors and Substrates of Cytochrome P450 3A4 (AID 884; active means well fitted curve in the direction sought with a large enough effect; an effect the other way counts as inactive or inconclusive; further: nearly all actives have a fitted effect of over 50% in size; further: potency means the concentration at half of the fitted maximal effect); settings: recombinant CYP3A4, Luciferin-PPXE luminescence; series mostly up to 57.1 µM
Procedure, shortened: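 Luminescent readout of luciferin produced by CYP3A4 (20 nM) dealkylation of Luciferin-PPXE, 25 uM (its KM). NADPH-driven reaction ran 60 min at RT after 10 min compound preincubation; data scaled to 57 uM ketoconazole as 100% inhibition.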

[12] = biological target: Cytochrome P450 2D6 (Homo sapiens) (UniProt P10635); assay: qHTS Assay for Inhibitors and Substrates of Cytochrome P450 2D6 (AID 891; active means well fitted curve in the direction sought with a large enough effect; an effect the other way counts as inactive or inconclusive; further: nearly all actives have a fitted effect of over 60% in size; further: potency means the concentration at half of the fitted maximal effect); settings: recombinant CYP2D6, luciferin-ME EGE luminescence; series mostly up to 11.4 µM
Procedure, shortened: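 Luminescent read-out of luciferin formed by 5 nM human CYP2D6 demethylating 30 uM Luciferin-ME EGE (Km level) over 60 min at room temperature after NADPH regeneration addition. Data normalized to full inhibition by 1.43 uM quinidine.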

[13] = biological target: Cytochrome P450 2C19 (Homo sapiens) (UniProt P33261); assay: qHTS Assay for Inhibitors and Substrates of Cytochrome P450 2C19 (AID 899; active means well fitted curve in the direction sought with a large enough effect; an effect the other way counts as inactive or inconclusive; further: nearly all actives have a fitted effect of over 60% in size; further: potency means the concentration at half of the fitted maximal effect); settings: recombinant CYP2C19, luciferin-H EGE luminescence; series mostly up to 11.4 µM
Procedure, shortened: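 Human CYP2C19 (5nM) with Luciferin-H EGE at 10uM (its KM) in 50mM KPO4 was preincubated with compound for 10 min at 37C. NADPH regeneration started a 60 min 37C reaction. Luciferin was read by luminescence, normalized to 57uM ketoconazole.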

[14] = qHTS Assay for Identification of Small Molecule Agonists for Hypoxia Response Element Signaling Pathway (AID 914; active means well fitted activation curve with a large enough effect in the signal ratio, with a control signal flat, not every such curve was filed as active; the % refers to the signal ratio; further: % of control where 0% means no effect); settings: ME-180 (cervical carcinoma) HRE-bla reporter, beta-lactamase ratio, CoCl2, 17 h; activation: stronger effect = higher value
Procedure, shortened: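 HRE-bla ME-180 cells, overnight plating in Opti-MEM with 0.5% dialyzed FBS; cpd titration + EC50 CoCl2, 17 h, 37 degrees Celsius; CCF4 2.5 h RT; 460/530 nm ratio; AC50.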

[15] = biological target: Cytochrome P450 3A4 (Homo sapiens) (UniProt P08684); assay: qHTS Assay for Activators of Cytochrome P450 3A4 (AID 885; active means well fitted curve in the direction sought with a large enough effect; an effect the other way counts as inactive or inconclusive; further: nearly all actives have a fitted effect of over 65% in size); settings: recombinant CYP3A4, Luciferin-PPXE luminescence, 60 min; series mostly up to 11.4 µM
Procedure, shortened: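 Human CYP3A4 dealkylates Luciferin-PPXE to luciferin, which luciferase detection converts to light. Substrate was at its KM (25uM), buffer 200mM KPO4, reaction 60 min at RT.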

Sequence of Cytochrome P450 2C9 (Homo sapiens) (P11712 whole entry, looked up): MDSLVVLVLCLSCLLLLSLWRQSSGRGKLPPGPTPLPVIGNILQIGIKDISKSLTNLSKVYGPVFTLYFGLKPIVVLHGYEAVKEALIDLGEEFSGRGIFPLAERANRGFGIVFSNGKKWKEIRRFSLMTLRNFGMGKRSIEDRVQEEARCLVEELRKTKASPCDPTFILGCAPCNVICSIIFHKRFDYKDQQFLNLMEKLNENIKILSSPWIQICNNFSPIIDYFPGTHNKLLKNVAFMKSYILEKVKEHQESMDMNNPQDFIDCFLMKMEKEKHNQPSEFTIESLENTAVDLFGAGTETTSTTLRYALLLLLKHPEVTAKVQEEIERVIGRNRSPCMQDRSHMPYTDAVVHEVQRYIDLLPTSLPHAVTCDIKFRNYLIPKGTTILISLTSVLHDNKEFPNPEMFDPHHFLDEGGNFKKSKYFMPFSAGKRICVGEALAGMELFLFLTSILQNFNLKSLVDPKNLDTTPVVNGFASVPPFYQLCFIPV
Sequence of Cytochrome P450 1A2 (Homo sapiens) (P05177 whole entry, looked up): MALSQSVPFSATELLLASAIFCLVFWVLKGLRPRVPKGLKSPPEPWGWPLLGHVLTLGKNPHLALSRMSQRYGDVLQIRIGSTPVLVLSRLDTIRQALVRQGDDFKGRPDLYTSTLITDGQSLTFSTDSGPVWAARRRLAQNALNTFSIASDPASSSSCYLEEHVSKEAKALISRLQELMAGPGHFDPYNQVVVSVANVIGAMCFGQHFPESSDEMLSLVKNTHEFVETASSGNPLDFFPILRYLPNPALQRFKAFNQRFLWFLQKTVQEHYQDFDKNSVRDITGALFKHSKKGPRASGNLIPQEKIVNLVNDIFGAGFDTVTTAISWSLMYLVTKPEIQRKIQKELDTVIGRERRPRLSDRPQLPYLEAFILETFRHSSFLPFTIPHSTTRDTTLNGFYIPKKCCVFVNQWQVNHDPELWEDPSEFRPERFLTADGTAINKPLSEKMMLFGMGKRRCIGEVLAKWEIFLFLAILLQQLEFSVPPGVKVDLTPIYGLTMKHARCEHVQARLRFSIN
Sequence of Glucocorticoid receptor (Homo sapiens) (P04150 whole entry, looked up, the tested form may be a part): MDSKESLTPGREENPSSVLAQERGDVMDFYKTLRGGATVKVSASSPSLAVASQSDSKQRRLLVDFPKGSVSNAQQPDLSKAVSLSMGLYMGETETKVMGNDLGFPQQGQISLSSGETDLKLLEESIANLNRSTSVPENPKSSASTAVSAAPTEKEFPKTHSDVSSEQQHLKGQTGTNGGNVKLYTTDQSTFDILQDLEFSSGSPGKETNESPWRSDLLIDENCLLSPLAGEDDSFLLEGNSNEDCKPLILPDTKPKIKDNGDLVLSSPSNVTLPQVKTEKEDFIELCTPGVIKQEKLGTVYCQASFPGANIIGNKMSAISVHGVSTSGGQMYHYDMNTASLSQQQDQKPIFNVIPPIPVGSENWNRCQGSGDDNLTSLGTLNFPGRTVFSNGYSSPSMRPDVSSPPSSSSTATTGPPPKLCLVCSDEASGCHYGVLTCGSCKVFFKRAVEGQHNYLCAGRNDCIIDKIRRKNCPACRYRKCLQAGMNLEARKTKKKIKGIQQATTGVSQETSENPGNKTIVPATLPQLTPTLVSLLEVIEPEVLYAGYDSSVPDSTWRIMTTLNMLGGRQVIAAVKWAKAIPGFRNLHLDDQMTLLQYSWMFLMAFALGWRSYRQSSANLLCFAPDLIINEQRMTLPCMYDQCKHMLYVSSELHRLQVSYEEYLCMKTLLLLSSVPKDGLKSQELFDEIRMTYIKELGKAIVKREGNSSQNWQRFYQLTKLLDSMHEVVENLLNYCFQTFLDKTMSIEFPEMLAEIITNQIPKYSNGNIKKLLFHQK
Sequence of Cytochrome P450 3A4 (Homo sapiens) (P08684 whole entry, looked up): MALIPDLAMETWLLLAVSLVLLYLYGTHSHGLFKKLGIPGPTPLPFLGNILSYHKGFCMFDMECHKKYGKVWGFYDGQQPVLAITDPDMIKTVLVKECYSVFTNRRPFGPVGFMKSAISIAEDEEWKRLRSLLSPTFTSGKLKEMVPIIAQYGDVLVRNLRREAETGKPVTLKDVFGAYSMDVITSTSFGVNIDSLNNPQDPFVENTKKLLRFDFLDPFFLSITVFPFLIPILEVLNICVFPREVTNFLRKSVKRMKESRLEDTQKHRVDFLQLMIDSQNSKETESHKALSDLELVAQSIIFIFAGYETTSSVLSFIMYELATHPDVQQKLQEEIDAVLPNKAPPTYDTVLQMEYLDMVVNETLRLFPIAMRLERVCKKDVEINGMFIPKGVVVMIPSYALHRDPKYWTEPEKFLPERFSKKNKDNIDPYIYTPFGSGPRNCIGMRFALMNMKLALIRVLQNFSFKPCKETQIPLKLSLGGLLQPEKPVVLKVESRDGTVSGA
Sequence of Lysosomal acid glucosylceramidase (Homo sapiens) (P04062 whole entry, looked up): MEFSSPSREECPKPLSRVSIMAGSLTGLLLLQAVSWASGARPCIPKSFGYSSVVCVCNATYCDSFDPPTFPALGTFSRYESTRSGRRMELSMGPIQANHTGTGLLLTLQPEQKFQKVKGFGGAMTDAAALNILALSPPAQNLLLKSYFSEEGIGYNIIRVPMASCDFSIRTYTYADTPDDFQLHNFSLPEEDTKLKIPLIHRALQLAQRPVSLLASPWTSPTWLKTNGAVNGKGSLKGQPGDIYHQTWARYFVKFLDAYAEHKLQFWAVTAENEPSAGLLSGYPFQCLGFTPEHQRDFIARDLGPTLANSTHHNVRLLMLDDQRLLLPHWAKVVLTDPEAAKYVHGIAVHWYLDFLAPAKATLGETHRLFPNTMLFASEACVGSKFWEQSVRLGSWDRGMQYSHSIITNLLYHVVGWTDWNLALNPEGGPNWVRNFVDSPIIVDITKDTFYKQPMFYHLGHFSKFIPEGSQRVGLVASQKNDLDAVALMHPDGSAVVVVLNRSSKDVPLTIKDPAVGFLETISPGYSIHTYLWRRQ
Sequence of Cytochrome P450 2C19 (Homo sapiens) (P33261 whole entry, looked up): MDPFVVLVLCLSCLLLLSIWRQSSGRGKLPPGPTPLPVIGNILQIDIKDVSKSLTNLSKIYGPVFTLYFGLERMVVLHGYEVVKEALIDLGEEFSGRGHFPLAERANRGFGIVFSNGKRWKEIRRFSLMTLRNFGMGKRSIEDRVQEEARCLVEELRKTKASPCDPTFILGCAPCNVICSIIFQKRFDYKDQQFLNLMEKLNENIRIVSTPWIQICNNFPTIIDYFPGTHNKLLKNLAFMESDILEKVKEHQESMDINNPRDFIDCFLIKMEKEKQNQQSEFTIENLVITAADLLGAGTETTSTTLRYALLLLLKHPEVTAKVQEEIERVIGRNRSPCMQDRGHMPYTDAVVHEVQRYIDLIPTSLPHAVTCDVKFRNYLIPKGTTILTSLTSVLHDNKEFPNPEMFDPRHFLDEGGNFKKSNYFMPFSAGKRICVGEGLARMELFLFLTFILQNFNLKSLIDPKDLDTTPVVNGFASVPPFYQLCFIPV
Sequence of 3',5'-cyclic-AMP phosphodiesterase 4B (Homo sapiens) (Q07343 whole entry, looked up): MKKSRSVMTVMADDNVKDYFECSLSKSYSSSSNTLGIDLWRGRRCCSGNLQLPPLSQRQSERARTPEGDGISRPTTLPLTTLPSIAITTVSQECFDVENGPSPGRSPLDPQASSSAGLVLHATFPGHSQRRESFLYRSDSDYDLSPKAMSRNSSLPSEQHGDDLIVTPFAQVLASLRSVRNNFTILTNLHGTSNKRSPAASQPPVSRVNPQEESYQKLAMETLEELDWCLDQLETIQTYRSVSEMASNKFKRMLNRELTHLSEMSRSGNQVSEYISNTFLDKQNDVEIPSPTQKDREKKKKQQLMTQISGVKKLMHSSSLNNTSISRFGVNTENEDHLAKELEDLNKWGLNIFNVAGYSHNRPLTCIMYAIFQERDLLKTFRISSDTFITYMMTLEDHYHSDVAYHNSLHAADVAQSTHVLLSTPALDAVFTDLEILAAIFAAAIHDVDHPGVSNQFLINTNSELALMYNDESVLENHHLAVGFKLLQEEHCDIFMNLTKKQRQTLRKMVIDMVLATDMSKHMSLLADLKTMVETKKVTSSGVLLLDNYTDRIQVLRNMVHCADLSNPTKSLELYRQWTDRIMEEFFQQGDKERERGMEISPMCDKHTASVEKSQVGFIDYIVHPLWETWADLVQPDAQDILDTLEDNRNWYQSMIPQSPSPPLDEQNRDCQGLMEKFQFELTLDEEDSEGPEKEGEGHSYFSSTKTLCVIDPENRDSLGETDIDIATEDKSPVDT
Sequence of Cytochrome P450 2D6 (Homo sapiens) (P10635 whole entry, looked up): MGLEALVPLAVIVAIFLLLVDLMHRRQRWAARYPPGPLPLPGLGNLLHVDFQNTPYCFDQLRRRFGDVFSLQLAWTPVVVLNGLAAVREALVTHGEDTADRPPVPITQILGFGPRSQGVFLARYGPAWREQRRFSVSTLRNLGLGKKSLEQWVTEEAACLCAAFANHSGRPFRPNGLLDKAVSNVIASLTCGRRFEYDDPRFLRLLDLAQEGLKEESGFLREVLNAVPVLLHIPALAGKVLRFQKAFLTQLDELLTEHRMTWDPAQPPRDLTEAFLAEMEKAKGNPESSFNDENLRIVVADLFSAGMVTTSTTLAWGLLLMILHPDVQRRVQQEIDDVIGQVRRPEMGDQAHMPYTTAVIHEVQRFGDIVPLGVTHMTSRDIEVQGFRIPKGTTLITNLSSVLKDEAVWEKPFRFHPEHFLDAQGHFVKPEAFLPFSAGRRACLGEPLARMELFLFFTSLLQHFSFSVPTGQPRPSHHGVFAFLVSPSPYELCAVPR

Structure (SMILES)	Potency [1] [µM]	activity change, negative = inhibition [2] [%]	Potency [3]	activity change, negative = inhibition [4] [%]	activity, negative = inhibition [5] [%]	Potency [6] [µM]	Potency [7] [µM]	Potency [8]	Potency [9]	Potency [10]	activity change, negative = inhibition [11]	Potency [12]	Potency [13]	activation [14] [%]	activity change, negative = inhibition [3]	Potency [11]	Potency [15]
COc1ccc(CCCC(=O)O)c(C)c1	> 11.4	1.4	inactive	-4.8	-0.975	> 46	> 9.22	inactive	inactive	inactive	-0.798% [at 11.4 µM]	inactive	inactive	-8.35			
CCCCSCc1nc2nc(Cl)c(Cl)nc2[nH]1	> 11.4	-2.19	3.16 µM (active)	-24.8	-21.2	> 46	> 9.22	inactive	inactive	0.501 µM (active)			2 µM (active)				
O=C(C[C@@H]1C=Cc2ccccc2N1C(=O)c1ccccc1)c1ccccc1	> 11.4	-6.74		-22.9	-9.68	> 46	> 9.22	inactive	inactive	2.51 µM (active)			0.501 µM (active)		-23.2% [at 2.29 µM]	3.98 µM (active)	inactive
BrC(c1cccc2ccccc12)c1cccc2ccccc12	> 11.4	0.329	1.26 µM (active)	-5.96	-2.07	> 46	> 9.22	inactive	inactive	3.16 µM (active)			1.26 µM (active)				
CCOc1ccccc1/C=C(\C#N)C(N)=O	> 11.4	3.2	2 µM (active)	-1.04	4.29	> 46	> 9.22	inactive	inactive	inactive							
CN[C@@H](c1ccncc1)[C@@H](NC)c1ccncc1	> 11.4	11.4	inactive	-1.07	-0.841	> 46	> 9.22	inactive	inactive							5.01 µM (active)	
CC1=C/C(=N/O)C([C@H]2C=C(C)CC(C)(C)[C@@H]2O)C(C)(C)C1 (stereo partly drawn)	> 11.4	-3.8	inactive	-18	0.535	> 46	> 9.22	inactive	inactive	2.51 µM (active)			1.58 µM (active)				inactive
N#C/C(=C\Nc1ccccn1)C(=O)c1ccco1	> 11.4	2.96	inactive	2.59	3.37	> 46	> 9.22	inactive	inactive	3.16 µM (active)				-12.2			
COc1ccc2c(Cl)cc(NC(=S)Nc3ccccc3)nc2c1	10.6	9.58	0.398 µM (active)	12.1	2.27	> 46	> 9.22	inactive	inactive		67.2% [at 11.4 µM]						
Oc1ccc(Cc2nccc3cc(O)c(O)cc23)cc1O	> 11.4	-6.37	5.01 µM (active)	7.28	-2.43	> 46	> 9.22	inactive	inactive	inactive		1.26 µM (active)					
N#C[C@H](c1ccccc1)N1CCCN([C@@H](C#N)c2ccccc2)C1c1ccccc1O (stereo partly drawn)	> 11.4	8.03	3.98 µM (active)	-26.1	6.35	> 46	> 9.22	inactive	inactive	3.16 µM (active)			0.251 µM (active)				
Nc1[nH]c(=S)[nH]c(=O)c1N=Nc1c(Br)cc(S(N)(=O)=O)cc1Br	> 11.4	1.56	3.16 µM (active)	-0.337	12	> 46	> 9.22	inactive	inactive	inactive			inactive				
COc1ccc(/C=C(\C#N)C(N)=O)c(OC)c1	> 11.4	2.38	1.58 µM (active)	17.1	3.37	> 46	> 9.22	inactive	inactive	inactive				-21.9		2.51 µM (active)	inactive
